Source: the OligoGym collection

Molecular target: LAMB4
Assay: pooled miR-30 sensor sort-seq; sequence = guide strand
Conditions: shRNA
Also: reference of the scale not given here.

| Sequence | sensor-assay potency score (higher = more potent) |
| --- | --- |
| TATTGTATCTTTCAGATCTTGA | 0.0271 |
| TTGCTCTTTCTATTGTATCTTT | -0.796 |
| TTGACTTTTAAGAATTTCCCAG | -0.128 |
| TTTGTTAGTCCTGTAGTGCTTG | 0.084 |
| TATTTTGACAAGTTCATCGGTT | 0.404 |
| TTTGACTGTAGAGTCTTGGGTA | 0.734 |

Molecular target: LAMC1
Assay: as above
Conditions: shRNA

| Sequence | sensor-assay potency score (higher = more potent) |
| --- | --- |
| TTCCTTTAGTCTATCCTCGAAG | -0.66 |
| TAGGACTTGAGAACTTTGGGAT | 0.474 |
| TTGACTTCAAGTTCCTTCCCTC | 0.467 |
| TTCTTTTGGACAGCGCTCGCGA | -0.297 |
| TTCATCAGTACACAAGGCCTGC | -0.475 |
| TACATTTACATCTGCCACCTAC | -0.06 |
| TTTGCAATTACACACCAGCTTA | -0.786 |
| TTCAATATTACATTCATCTATG | -0.485 |
| TCGTTCTTCATACACTCGCTTG | -1.26 |
| TATGAGACTCTCTAATTCCTGG | -0.463 |
| TTGTCTTTGCAAACACATCTTC | -0.117 |
| TTCGCTTGTTCATACTTCCTAT | 0.107 |

Molecular target: LANCL2
Assay: as above
Conditions: shRNA

| Sequence | sensor-assay potency score (higher = more potent) |
| --- | --- |
| TATGAAATTATGAATGATCTTC | 0.142 |
| AATAATAGCATTGACTACCTCT | 0.441 |
| TTTCTTGGTCCACTTTTGCTGC | -1.18 |
| TGATTCTTGGCAGACAACCGAT | -0.954 |
| AAGTTTTGTGACACATTCCTGG | 0.068 |
| TTTCTGTCAAGGTTTCTTGGTC | -0.185 |
| TTTCAAGTACTTCTCCTCCTTA | -0.0935 |
| TTTTGTGACACATTCCTGGGAC | 0.967 |
| TTTAATTTTGGTCTGGATCCGT | 0.159 |
| AATCACATCGCTACACTCCATG | -1.26 |
| TAATAGCTGACTCACACACGGT | -0.857 |
| TTAACATATAGTAAATTCCAGC | -0.758 |

Molecular target: LARP1B
Assay: as above
Conditions: shRNA

| Sequence | sensor-assay potency score (higher = more potent) |
| --- | --- |
| TTTCTTGACTCTCTGATCTTAC | -0.67 |
| TAGGATCTTGTAACCTAGGTGT | 0.016 |
| TTCTTCTGAAGAACATAGCTGA | 0.273 |
| TAAATGTGTTTTTTCGTCCTAT | 0.39 |
| TAGTAATACATCATACTGGTAT | -0.0186 |
| TTTACTAATGAGATTTAGCTTC | -0.374 |
| TTCTACTTCTGTGCTATCCTTC | 0.509 |
| TATCTCGCTTCCAACTTCGTGT | -0.146 |
| TGAAACATCAAATAACTTCTGA | 0.226 |
| TGATCTTACAACATCTAAGTGG | -0.00509 |
